Assay results taken from ChEMBL document CHEMBL1961873, “Compounds: GSK PKIS; Assays: Nanosyn kinase panel” (2012).

Key:
[1] = biological target: Leukocyte tyrosine kinase receptor (Homo sapiens) (UniProt P29376); conditions: at 1 µM;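 further: each value is the mean inhibition of LTK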
[2] = biological target: Tyrosine-protein kinase Lyn (Homo sapiens) (UniProt P07948); conditions: at 0.1 µM
[3] = biological target: Tyrosine-protein kinase Lyn (Homo sapiens) (UniProt P07948); conditions: at 1 µM
[4] = biological target: Tyrosine-protein kinase Lyn (Homo sapiens) (UniProt P07948); conditions: at 0.1 µM; remark: listed apart in the source
[5] = biological target: Tyrosine-protein kinase Lyn (Homo sapiens) (UniProt P07948); conditions: at 1 µM; remark: listed apart in the source
[6] = biological target: T1, Tyrosine-protein kinase Mer (Homo sapiens) (UniProt Q12866); conditions: at 0.1 µM
T1 sequence (whole entry): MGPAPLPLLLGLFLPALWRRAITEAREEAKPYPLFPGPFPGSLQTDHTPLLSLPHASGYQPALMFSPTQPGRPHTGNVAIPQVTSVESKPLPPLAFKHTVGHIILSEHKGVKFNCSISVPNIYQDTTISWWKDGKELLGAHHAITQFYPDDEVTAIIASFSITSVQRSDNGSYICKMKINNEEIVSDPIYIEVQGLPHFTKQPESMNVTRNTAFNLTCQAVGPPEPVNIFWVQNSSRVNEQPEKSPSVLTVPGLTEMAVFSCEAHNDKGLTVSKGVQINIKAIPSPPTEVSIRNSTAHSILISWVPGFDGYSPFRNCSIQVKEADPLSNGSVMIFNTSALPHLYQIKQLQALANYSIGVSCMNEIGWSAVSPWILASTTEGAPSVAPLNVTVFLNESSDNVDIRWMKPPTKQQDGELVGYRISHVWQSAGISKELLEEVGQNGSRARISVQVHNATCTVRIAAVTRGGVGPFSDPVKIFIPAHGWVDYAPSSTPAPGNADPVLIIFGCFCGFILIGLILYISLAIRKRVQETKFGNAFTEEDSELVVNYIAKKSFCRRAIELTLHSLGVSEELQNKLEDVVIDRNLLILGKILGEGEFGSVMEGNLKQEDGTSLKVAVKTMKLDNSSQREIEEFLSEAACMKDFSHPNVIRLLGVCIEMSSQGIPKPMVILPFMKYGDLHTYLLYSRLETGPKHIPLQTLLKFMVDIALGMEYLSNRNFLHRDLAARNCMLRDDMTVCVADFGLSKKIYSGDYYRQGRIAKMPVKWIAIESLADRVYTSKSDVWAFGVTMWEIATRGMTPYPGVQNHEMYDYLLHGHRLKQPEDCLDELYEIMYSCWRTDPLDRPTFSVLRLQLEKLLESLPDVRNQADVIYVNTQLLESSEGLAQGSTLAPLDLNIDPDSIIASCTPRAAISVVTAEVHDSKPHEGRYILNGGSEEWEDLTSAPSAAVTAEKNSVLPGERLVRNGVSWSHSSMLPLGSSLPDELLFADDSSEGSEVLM

[7] = biological target: T1, Tyrosine-protein kinase Mer (Homo sapiens); conditions: at 1 µM
[8] = biological target: Hepatocyte growth factor receptor (Homo sapiens) (UniProt P08581); conditions: at 0.1 µM
Chain of Hepatocyte growth factor receptor (Homo sapiens) (P08581 whole entry): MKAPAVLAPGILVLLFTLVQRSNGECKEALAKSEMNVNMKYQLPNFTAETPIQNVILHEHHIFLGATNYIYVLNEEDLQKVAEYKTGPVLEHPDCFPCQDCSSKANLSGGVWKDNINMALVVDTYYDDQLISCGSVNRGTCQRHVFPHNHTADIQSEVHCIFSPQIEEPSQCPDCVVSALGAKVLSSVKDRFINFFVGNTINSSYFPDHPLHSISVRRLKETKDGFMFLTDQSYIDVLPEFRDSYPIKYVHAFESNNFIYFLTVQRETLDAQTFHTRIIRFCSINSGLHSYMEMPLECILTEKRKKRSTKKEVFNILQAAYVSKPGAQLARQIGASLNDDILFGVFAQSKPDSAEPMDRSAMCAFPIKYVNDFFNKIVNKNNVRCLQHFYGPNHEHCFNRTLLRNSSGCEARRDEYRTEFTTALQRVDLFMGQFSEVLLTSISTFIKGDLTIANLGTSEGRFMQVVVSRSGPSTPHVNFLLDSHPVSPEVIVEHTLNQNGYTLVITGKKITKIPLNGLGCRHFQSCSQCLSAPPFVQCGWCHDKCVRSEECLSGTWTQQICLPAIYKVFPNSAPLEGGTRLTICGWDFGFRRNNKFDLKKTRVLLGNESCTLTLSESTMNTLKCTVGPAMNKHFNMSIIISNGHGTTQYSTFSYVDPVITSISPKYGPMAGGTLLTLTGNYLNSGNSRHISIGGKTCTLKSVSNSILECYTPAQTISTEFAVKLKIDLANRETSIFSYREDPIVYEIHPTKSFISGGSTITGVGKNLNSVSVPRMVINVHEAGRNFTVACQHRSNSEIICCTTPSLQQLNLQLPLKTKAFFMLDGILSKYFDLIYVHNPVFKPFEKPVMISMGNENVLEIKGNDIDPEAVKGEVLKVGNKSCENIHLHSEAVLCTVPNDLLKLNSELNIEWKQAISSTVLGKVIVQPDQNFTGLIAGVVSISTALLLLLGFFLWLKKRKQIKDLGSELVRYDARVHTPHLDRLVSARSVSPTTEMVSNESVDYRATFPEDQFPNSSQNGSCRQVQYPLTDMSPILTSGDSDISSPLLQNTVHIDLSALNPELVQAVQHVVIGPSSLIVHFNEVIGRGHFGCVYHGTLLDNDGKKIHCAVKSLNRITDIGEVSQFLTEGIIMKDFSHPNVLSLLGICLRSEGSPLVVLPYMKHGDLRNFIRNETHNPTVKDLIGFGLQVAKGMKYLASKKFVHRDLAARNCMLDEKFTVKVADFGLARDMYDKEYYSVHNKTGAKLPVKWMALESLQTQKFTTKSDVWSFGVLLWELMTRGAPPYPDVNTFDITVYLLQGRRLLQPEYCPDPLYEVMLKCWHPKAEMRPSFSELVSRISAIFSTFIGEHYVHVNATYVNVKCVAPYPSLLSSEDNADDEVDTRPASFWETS

[9] = biological target: Hepatocyte growth factor receptor (Homo sapiens) (UniProt P08581); conditions: at 1 µM
[10] = biological target: T2, Muscle, skeletal receptor tyrosine-protein kinase (Homo sapiens) (UniProt O15146); conditions: at 0.1 µM;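 further: values are mean inhibition of MuSK from the GSK PKIS kinase screening panel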
T2 sequence (whole entry): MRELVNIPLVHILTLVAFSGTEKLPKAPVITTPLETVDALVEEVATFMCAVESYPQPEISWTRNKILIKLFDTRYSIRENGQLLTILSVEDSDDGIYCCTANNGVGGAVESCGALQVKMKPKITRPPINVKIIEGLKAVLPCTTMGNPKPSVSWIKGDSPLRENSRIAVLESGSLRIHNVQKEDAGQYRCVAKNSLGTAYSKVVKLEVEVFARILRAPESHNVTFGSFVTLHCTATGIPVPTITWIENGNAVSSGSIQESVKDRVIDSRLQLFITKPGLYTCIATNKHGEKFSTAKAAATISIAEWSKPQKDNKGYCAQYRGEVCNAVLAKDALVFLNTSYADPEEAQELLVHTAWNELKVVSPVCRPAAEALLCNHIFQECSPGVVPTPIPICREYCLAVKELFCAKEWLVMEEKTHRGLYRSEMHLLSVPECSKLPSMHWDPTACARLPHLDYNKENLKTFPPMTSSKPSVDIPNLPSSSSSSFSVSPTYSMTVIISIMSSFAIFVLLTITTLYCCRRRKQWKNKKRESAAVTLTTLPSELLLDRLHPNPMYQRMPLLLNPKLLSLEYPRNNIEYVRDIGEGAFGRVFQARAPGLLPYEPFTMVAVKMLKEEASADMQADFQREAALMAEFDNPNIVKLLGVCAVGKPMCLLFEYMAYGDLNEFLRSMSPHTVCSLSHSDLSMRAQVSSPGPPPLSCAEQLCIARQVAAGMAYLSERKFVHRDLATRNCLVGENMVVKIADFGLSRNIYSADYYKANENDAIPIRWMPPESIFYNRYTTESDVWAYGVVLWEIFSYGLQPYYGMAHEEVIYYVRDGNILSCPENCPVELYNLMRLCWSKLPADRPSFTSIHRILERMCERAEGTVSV

Chain of Tyrosine-protein kinase Lyn (Homo sapiens) (P07948 2-512 limits assumed): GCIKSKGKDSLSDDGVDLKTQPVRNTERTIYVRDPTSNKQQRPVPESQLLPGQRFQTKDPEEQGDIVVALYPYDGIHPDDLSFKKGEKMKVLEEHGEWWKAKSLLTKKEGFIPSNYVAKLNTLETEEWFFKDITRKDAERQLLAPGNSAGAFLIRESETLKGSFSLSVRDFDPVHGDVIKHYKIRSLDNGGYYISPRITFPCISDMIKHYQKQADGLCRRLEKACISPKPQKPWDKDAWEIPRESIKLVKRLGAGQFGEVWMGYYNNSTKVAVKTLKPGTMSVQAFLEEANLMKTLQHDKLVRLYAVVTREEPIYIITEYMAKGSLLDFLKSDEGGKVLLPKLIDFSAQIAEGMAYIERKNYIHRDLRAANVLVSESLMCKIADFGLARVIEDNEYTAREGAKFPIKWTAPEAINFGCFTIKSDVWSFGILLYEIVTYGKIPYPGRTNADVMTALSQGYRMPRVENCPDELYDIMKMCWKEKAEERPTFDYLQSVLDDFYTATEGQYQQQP
Chain of Leukocyte tyrosine kinase receptor (Homo sapiens) (P29376 whole entry): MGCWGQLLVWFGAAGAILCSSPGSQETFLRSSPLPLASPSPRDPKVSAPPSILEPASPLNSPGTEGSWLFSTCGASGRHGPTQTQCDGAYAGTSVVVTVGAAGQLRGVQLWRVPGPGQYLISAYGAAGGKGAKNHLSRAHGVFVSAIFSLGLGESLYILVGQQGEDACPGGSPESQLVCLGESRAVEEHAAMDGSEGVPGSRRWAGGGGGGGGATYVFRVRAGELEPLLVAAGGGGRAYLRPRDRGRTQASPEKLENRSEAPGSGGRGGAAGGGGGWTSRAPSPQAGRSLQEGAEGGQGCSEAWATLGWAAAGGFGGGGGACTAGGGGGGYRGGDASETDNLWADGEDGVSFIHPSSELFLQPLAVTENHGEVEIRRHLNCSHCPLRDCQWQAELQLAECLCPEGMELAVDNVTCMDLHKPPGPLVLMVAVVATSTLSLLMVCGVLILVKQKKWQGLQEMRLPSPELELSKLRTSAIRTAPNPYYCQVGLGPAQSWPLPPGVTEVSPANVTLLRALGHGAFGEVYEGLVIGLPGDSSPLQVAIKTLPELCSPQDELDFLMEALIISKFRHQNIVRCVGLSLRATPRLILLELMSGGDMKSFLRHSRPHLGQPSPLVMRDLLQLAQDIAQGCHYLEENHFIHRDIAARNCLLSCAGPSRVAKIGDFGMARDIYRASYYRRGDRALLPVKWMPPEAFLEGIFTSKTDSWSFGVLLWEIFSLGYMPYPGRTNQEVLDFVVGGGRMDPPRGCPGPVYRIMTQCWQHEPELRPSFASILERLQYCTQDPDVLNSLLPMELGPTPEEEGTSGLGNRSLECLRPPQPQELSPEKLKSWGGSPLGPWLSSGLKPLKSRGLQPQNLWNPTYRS

SMILES | inhibition [1] | inhibition [2] | inhibition [3] | inhibition [4] | inhibition [5] | inhibition [6] | inhibition [7] | inhibition [8] | inhibition [9] | inhibition [10]
CC1=C(C(=O)Nc2ccc3[nH]ncc3c2)C(c2ccc(Cl)c(Cl)c2)CC(=O)N1 (stereo not given) | 0.02% | 3.35% | 9.96% | 2.18% | 7.24% | 0.79% | 1.25% | -0.1% | 5.85% | 2.88%
O=C1NC(=O)C(c2cccc(Cl)c2)=C1Nc1ccc(O)c(Cl)c1 | 0.35% | 1.27% | 3.18% | 0.38% | 3.63% | -0.5% | 3.08% | 0.77% | 3.7% | 0.25%
COc1cc2ncn(-c3cc(OCc4ccccc4Cl)c(C(N)=O)s3)c2cc1OC | 4.03% | 3.15% | 25.6% | 2.45% | 21.1% | 1.26% | 8.5% | -0.6% | 19.7% | 4.75%
NC(=O)c1ccc(-c2nc(-c3ccccn3)c(-c3ccc4c(c3)OCO4)[nH]2)cc1 | 3.18% | 2.23% | 2.11% | 1.62% | 3.18% | 1.67% | 3.36% | -4.12% | 9.28% | 2.51%
COc1ccc(-c2nn3ncccc3c2-c2ccnc(Nc3ccc(Cl)c(C(F)(F)F)c3)n2)cc1 | 2.96% | 2.95% | 7.79% | 2.39% | 7.64% | 0.1% | 0.41% | 7.55% | 4.08% | 2.01%
COc1cc2c(cc1Nc1nc(N3CCc4ccccc43)c3cc[nH]c3n1)N(C(=O)CN(C)C)CC2 | 89.9% | 1.75% | 1.39% | 0.29% | 1.23% | 1.28% | 0.11% | 2.24% | -6.58% | -0.85%
Cc1ccc(C(=O)NC2CCCCC2)cc1-c1ccc(C(=O)NCC2CC2)cc1 | 0.02% | 2.9% | 2.6% | 1.53% | 0.34% | 1.63% | 3.6% | 4.53% | 5.05% | 6.01%
[O-][S+]1CCN(Cc2ccc(-c3ccc4ncnc(Nc5ccc(OCc6ccccc6)c(F)c5)c4c3)o2)CC1 | 3.33% | 2.19% | 5.34% | 1.2% | 1.42% | 42.1% | 81.8% | 6.51% | 0.93% | 1.44%
Fc1cccc(COc2ccc(Nc3ncnc4cc(-c5ccc[nH]5)sc34)cc2Cl)c1 | 9.35% | 2.95% | 7.02% | 1.43% | 4.65% | 1.29% | 5.95% | -0.09% | 4.48% | 1.3%
CS(=O)(=O)CCN(CC#N)Cc1ccc(-c2ccc3ncnc(Nc4ccc(OCc5cccc(F)c5)c(Cl)c4)c3c2)o1 | 1.95% | 2.44% | 3.17% | 1.32% | 1.72% | 2.77% | 2.05% | 7.6% | 2.64% | 1.44%
NS(=O)(=O)c1cccc(-c2ccc3c(NC(=O)C4CC4)n[nH]c3c2)c1 | -0.78% | 1.09% | 1.65% | 1.19% | 1.05% | 0.89% | 1.03% | -4.06% | 3.16% | 0.75%
CC(C)=Cc1cccc2c1/C(=N/Nc1ccc(S(N)(=O)=O)cc1)C(=O)N2 | 11.3% | 6.78% | 35.8% | 5.19% | 29.9% | 0.25% | 3.48% | -0.76% | 19.6% | 7%
CS(=O)(=O)CCNCc1ccc(-c2ccc3ncnc(Nc4ccc(OCc5cccc(F)c5)c(C(F)(F)F)c4)c3c2)o1 | 3.49% | 6.53% | 6.94% | 3.88% | 4.94% | 1.14% | 0.83% | 7.18% | 3.55% | 3.27%
CS(=O)(=O)CCNCc1nc(-c2ccc3ncnc(Nc4ccc(F)c(Cl)c4)c3c2)cs1 | 1.99% | 4.29% | 27.3% | 3.57% | 19.4% | 0.48% | 4.95% | 3.54% | 9.65% | 1.59%
COc1cc2ncn(-c3cc(OCc4ccccc4C(F)(F)F)c(C(N)=O)s3)c2cc1OC | 4.35% | 6.12% | 21.5% | 3.89% | 17.4% | 2.08% | 9.28% | 4.37% | 19.5% | 11%
Cn1cc(C=C2C(=O)Nc3cccnc32)c2ccccc21 | 5.51% | 6.97% | 41.8% | 5.53% | 36% | 2.2% | 16.9% | 0.96% | 5.5% | 3.74%
NS(=O)(=O)c1ccc(N/N=C2\C(=O)Nc3ccc(C(=O)NCCc4c[nH]cn4)cc32)cc1 | 7.32% | 8.15% | 15.6% | 5.07% | 12.6% | 0.87% | 4.99% | 8.81% | 12.3% | 10.8%
